High-throughput results as filed in PubChem.
ALDH1A1 inh: blocks purified human ALDH1A1 activity. P00352. Purified ALDH1A1, NADH fluorescence, propionaldehyde substrate. Potency, µM (top dose mostly 75.3 µM), inactives show top-dose activity, negative = inhibition, most hits filed as inhibitors. actives 7.3% (n = 220,000). AID 1030; active = well fitted inhibition curve with a large enough effect, not every such curve was filed as active; inconclusive = small, poorly fitted or top-dose-only effect, or another doubt; inactive = no such curve, though single readings can be large or run the other way;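 note: plate controls were no enzyme wells and a reference inhibitor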
Target sequence (P00352 whole entry, looked up): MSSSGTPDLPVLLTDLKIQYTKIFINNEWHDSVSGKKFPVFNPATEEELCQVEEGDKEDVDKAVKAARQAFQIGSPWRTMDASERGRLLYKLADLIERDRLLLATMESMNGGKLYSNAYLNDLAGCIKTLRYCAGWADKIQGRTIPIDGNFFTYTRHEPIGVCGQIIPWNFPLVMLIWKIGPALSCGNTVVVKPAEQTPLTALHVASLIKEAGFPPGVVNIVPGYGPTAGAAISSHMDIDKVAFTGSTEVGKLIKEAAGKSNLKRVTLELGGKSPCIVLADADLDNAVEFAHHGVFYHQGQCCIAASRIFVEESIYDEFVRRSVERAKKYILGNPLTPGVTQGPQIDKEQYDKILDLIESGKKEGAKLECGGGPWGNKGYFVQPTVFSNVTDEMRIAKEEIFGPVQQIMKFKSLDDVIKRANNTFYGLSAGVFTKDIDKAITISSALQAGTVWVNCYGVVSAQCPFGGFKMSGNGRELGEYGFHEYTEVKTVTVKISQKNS
PLK1 PBD block: blocks phosphopeptide binding to human PLK1 polo-box domain; P53350; Plk1 PBD binding of FITC phosphopeptide, fluorescence polarization; Potency, µM, without a hit: max response, negative = inhibition, usual class: inhibitors; actives 2.8% (n = 360,000); AID 720504; note: series mostly up to about 57 µM; nearly all actives have a fitted effect of over 65% in size
Sfp inh: Sfp phosphopantetheinyl transferase inhibition; AID 1490; Potency, µM, without a hit: largest response in the series, negative = inhibition, usual class: inhibitors; Biochemical Sfp PPTase activity, qHTS; Q9F4F7; actives 3.5% (n = 310,000);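 note: the enzyme is Sfp with the accession as filed and its product quenches rhodamine fluorescence; 0% = enzyme reaction without inhibitor and -100% = no enzyme wells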
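Reaction rates are the 30-min fluorescence difference (ex 525, em 598 nm) in wells containing 15 nM Sfp, 5 uM rhodamine-CoA and 12.5 uM BHQ-2-YbbR at pH 7.6 with 10 mM MgCl2.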
RORgamma inh: ROR gamma (mouse) transcription inhibition; AID 2551; actives 5.4% (n = 310,000); P51450; Potency, µM (highest dose often 53.6 µM), for inactives: top-dose activity change, negative = inhibition, hits mostly inhibitors; Drosophila S2 Gal4-RORgamma UAS-luciferase reporter, 20 h; note: nearly all actives have a fitted effect of over 60% in size
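Read-out: Photinus luciferase luminescence; inhibitors lower reporter signal. Insect Schneider cells with Gal4-ROR gamma fusion under metallothionein promoter, UAS reporter; 700 uM final copper sulfate induction, 20 hr, ambient temperature.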
VP16 counter: inhibits Gal4-VP16 luciferase reporter, ROR gamma counter-screen; Potency, µM (titrated, usually from 53.6 µM), inactives show top-dose activity, negative = inhibition, actives largely listed as inhibitors; actives 3.5% (n = 310,000); Drosophila S2 Gal4-VP16 UAS-luciferase, luminescence, 20 h;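 note: Gal4-VP16 expression switched on by copper sulfate through the metallothionein promoter; nearly all actives have a fitted effect of over 50% in size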
Starred values were filed as active, the others as inactive; ? = inconclusive; nt = no result shown; [ ] = another dose, or the depositor's remark. Sampled rows, rich in hits. Any-hit rate of the full collection: about 12%. Unless noted, calls come from the whole dose curve; as a rule, active = well fitted curve in the direction sought with a large enough effect; inconclusive = small, poorly fitted or top-dose-only effect, or another doubt; inactive = no such curve, though single readings can be large; an effect the other way counts as inactive or inconclusive. Unless noted, % is set by controls: 0 for no effect and ±100 for the full control effect; potency is the fitted concentration of half-maximal effect.

SMILES	ALDH1A1 inh	PLK1 PBD block	Sfp inh	RORgamma inh	VP16 counter
CCCOc1ccc(N2C(=O)C3ON(c4ccccc4)C(c4ccc(O)c(OC)c4)C3C2=O)cc1 (stereo unspecified)	32µM*	-11%	14%	-3%	1%
N#CCCN(C(=O)CN1C(=O)NC2(CCCC2)C1=O)c1ccccc1F	7.9µM*	-9%	13%	1%	-9%
O=C(Cc1cccc(F)c1)N1CCOCC1	nt	21µM*	nt	nt	nt
C[C@H](NC(=O)C1CCN(C(=O)[C@H](Cc2ccccc2)NC(=O)OC(C)(C)C)CC1)C(=O)O	nt	-1%	4%	-5%	-2%
Cc1nc(NCc2ccccc2)c2nc(-c3ccccc3)n(CCN3CCCCC3)c2n1	?	nt	9%	11µM*	-15%
C[C@@H]1CN([C@H](C)CO)C(=O)c2cc(Br)cnc2O[C@@H]1CN(C)C(=O)NC1CCCC1	nt	3%	nt	nt	nt
COc1cc(OC)cc(C(=O)Nc2nc(-c3ccccc3)c(-c3ccccc3)o2)c1	-11%	-4%	4%	1.4µM*	2.8µM*
N#C/C(=N\Nc1ccc(Cl)cc1)C(=N)N1CCCCC1	?	-3%	9%	8%	-18%
CC[n+]1c(/C=C(/C)SC)sc2ccccc21	?	-10%	?	60%	2%
O=C(c1cccc(Cl)c1)N1CCN(Cc2ccc3c(c2)OCO3)CC1	nt	-1%	16%	-5%	5%
CCN(CC)c1nc(-c2cccc(OC)c2O)nc2ccccc12	2%	9.5µM*	-26%	5%	-4%
CC(C)(C)c1ccc(C(=O)Nc2ccc(C(=O)N3CCOCC3)cc2)cc1	nt	0%	8%	2%	-7%
Cc1ccc(CNC(=O)CCSCc2ccccc2F)cc1	nt	-6%	-4%	0%	-10%
C#CCN1C(=O)C(O)(CC(=O)c2ccc3c(c2)OCCO3)c2ccccc21 (stereo unspecified)	1µM*	-4%	14%	14%	3%
CCOc1ccc(Oc2c(/C=N/NC(N)=O)c(C)nn2-c2ccccc2)cc1	32µM*	1%	-14%	-19%[10 µM]	-11%
CC1=CC2=NC(=O)/C(=C\c3cccn3CCOc3ccccc3C)C(=N)N2O1	?	27µM*	-5%	-7%	-16%
COc1ccc(CC(=O)NN2C(=O)c3ccccc3C2=O)cc1	9%	1%	5%	-12%	-1%
O=C(COC(=O)c1cccc([N+](=O)[O-])c1)Nc1ncc(Br)s1	nt	0%	nt	nt	nt
CC(=Nc1ccc(Br)cc1)c1sc2ccccc2c1O	nt	?	32µM*	?	?
O=S1(=O)CC(N2CC=CC2)CN1Cc1cn(Cc2cccc(C(F)(F)F)c2)nn1 (stereo unspecified)	nt	-13%	nt	nt	nt
CCOC(=O)c1c(C)n(CCOc2ccccc2)c2ccc(O)cc12	nt	1%	71µM*	-13%	-18%
CN(C)c1ccc(C2N(c3ccc(F)cc3)C(=O)C3CCCN32)cc1 (stereo unspecified)	0.63µM*	-9%	-2%	1%	3%
CCc1ccc(NC(=O)Cn2c3[n+](c4c(F)c(F)ccc42)CCCCC3)cc1	10µM*	-4%	?	19%	4%
CC(C)(C)NC(=O)CN1CCN(C(=O)CCl)CC1	0.32µM*	-14%	?	-6%	-1%
O=C(CSc1nccn1Cc1ccccc1)Nc1ccccc1	nt	-3%	8%	-44%	9%
SMILES	ALDH1A1 inh	PLK1 PBD block	Sfp inh	RORgamma inh	VP16 counter
COc1ccc(-c2cc(C(=O)NN)[nH]n2)cc1	20µM*	-8%	-4%	18%[10 µM]	?
OC(c1ccc(CN2CCCCC2)cc1)c1ncc(-c2ccccc2F)[nH]1 (stereo unspecified)	nt	2%	nt	nt	nt
N=S(=O)(O)Cc1noc2ccccc12	-3%	nt	nt	nt	nt
CCCCCc1c(-c2ccc(F)cc2F)ncn1CCc1ccccc1OC	nt	3%	nt	nt	nt
CCc1ccc(Nc2nnc(SCC(=O)Nc3cccc(S(=O)(=O)NC4=NCCCCC4)c3)s2)cc1	18µM*	-7%	4%	-40%	?
CCOC(=O)C1CCN(C(C(=O)NC2CCCCC2)c2ccc(OC)cc2)CC1 (stereo unspecified)	4%	27µM*	13%	-2%	-3%
O=C(CCCn1c(SCc2cc(=O)n3ccccc3n2)nc2ccccc2c1=O)NCC1CCCO1 (stereo unspecified)	?	-12%	13%	25%	2%
O=C(CN1CCN(c2ccccc2)CC1)Nc1cccc(C(F)(F)F)c1	1%	2%	4%	-3%	-5%
C/C(=N\NC(=S)NC1CCCCC1)c1cccc(C(F)(F)F)c1	nt	-5%	19%	?	2.5µM*
CCCCN1C(=O)C(O)(CC(=O)c2ccccc2OC)c2ccccc21 (stereo unspecified)	8.9µM*	-12%	21%	2%	-1%
CC(Oc1ccc(Cl)cc1Cl)C(=O)Nc1ccncc1 (stereo unspecified)	13%	-5%	-1%	-29%	20µM*
CN1CCN(S(=O)(=O)c2ccc(NC(=O)c3ccccc3Cl)cc2)CC1	nt	-3%	12%	5%	-4%
Cc1ccccc1SCC(=O)Nc1ccc(N2CCOCC2)cc1	-5%	19µM*	17%	-1%	-6%
O=C(CCCN1C(=O)c2cccc3cccc(c23)C1=O)N1CCN(c2ncccn2)CC1	28µM*	-4%	1%	5%	2%
OCc1ccccc1O	6%	nt	10%	-1%	-6%
Clc1ccccc1/C=N/c1cc(-c2ccccc2)nn1-c1ccccc1	4%	17µM*	-13%	4%	4%
COC(=O)COc1ccc(C(C2C(=O)CC(C)(C)CC2=O)C2C(=O)CC(C)(C)CC2=O)cc1	nt	?	56µM*	-6%	13%
C[C@H](CO)N1C[C@H](C)[C@@H](CN(C)Cc2ccccc2C(=O)O)OCc2cnnn2CCCC1=O	nt	-26%	nt	nt	nt
CC(C)c1nc2sc3c(SCC(=O)NCc4ccco4)ncnc3c2c2c1CCC2	?	?	25µM*	-3%	-17%
CN(C)c1ccc(C(=S)N2CCCCC2)cc1	?	-12%	12%	11µM*	0%
S=C(NC1CC1)N1CCN(c2ccc(Cl)cc2)CC1	-10%	-8%	-3%	-37%	10%
CC(C)c1ccc(N2C(=NC(=O)C3CCCO3)SC3CS(=O)(=O)CC32)cc1 (stereo unspecified)	nt	-1%	6%	10%	1%
CN1CCC(N(C)CC(=O)Nc2ccc3c(c2)OC(F)(F)O3)CC1	?	-1%	50µM*	3%	-6%
O=Cc1cn(CCOc2ccccc2F)c2ccccc12	nt	-5%	-4%	?	-26%
CCCCc1ccc(NC(=S)NN2CCOCC2)cc1	6%	-24%	9%	-8%	-26%
COC(=O)N1CCC2CC1c1c(Cl)cccc12 (stereo unspecified)	nt	-6%	nt	nt	nt
CN1C(=O)C(O)(CC(=O)c2cccs2)c2ccccc21 (stereo unspecified)	-3%	-2%	18%	26%	-5%
